HT1080 IDH1KD tx: kills HT-1080 cells with IDH1 knockdown; HT-1080 IDH1 knockdown viability, ATP luminescence, 48 h; Potency, µM (series often up to 46.1 µM), without a hit: top-dose activity, negative = toxicity, most hits filed as cytotoxic; actives 2% (n = 360,000); AID 686971;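 further: 0% = DMSO wells and -100% = cell-free medium wells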
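In this qHTS, HT-1080 cells depleted of IDH1 are exposed for 48 h at 37 °C to compound titrations. Toxicity is scored from CellTiter-Glo luminescence, with DMSO as full viability and medium alone as none.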
KB-3-1 tox: KB-3-1 parental cell cytotoxicity; AID 1347075; KB-3-1 viability, CellTiter-Glo ATP luminescence, 72 h; Potency, µM (highest dose often 46.1 µM), hits mostly cytotoxic; actives 1.4% (n = 400,000); further: nearly all actives have a fitted effect of over 60% in size
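Cytotoxicity in the drug-sensitive parental line KB-3-1 was scored as loss of CellTiter-Glo luminescence following 72 h incubation with compound. Values come from curve fitting of normalized concentration-response data.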
KB-V1 cytotox: KB-V1 MDR subline cytotoxicity; actives 3.4% (n = 400,000); KB-V1 MDR cells viability, CellTiter-Glo, 72 h; Potency, µM (series often up to 46.1 µM), hits mostly cytotoxic; AID 1347076; further: nearly all actives have a fitted effect of over 60% in size
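Compound-treated KB-V1 multidrug-resistant cells, 72 h, 37 degrees C; viability by CellTiter-Glo. Fitted qHTS curves give the values.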
DT40 TDP1 CPT: DT40-hTDP1 cell growth loss with CPT; actives 12% (n = 420,000); chicken DT40 Tdp1-/-;hTDP1 cells + 20 nM CPT, ATP luminescence, 48 h; Potency, µM (top dose mostly 46.2 µM), inactives show top-dose activity change, negative = growth inhibition, most hits filed as inhibitors; further: nearly all actives have a fitted effect of over 55% in size
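Chicken DT40 Tdp1-/- cells stably complemented with human TDP1 were seeded at 400 cells/well in medium containing 20 nM camptothecin, exposed to pin-transferred compounds, and grown at 37 °C for at least 48 hr. Viability was read as ATP luminescence.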
DT40 TDP1 no CPT: qHTS for Inhibitors of human tyrosyl-DNA phosphodiesterase 1 (TDP1): qHTS in cells in absence of CPT; actives 15% (n = 420,000); Potency, µM (doses to about 46.2 µM), for inactives: top-dose activity change, negative = growth inhibition, usual class: inhibitors; AID 686978, 2013; DT40 Tdp1-/- hTDP1 cells, no CPT, ATP luminescence, 48 h; further: nearly all actives have a fitted effect of over 55% in size
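A cellular qHTS used chicken DT40 cells lacking endogenous Tdp1 but carrying stably transfected human TDP1. Compounds were applied without camptothecin, and cell growth kinetics were judged by ATP-dependent luminescence after ≥48 hr.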
HT1080-NT tox: kills 2HG-producing HT-1080-NT fibrosarcoma cells | HT-1080-NT fibrosarcoma viability, CellTiter-Glo ATP luminescence, 48 h | Potency, µM (series often up to 46.1 µM), for the others: at the top dose activity, negative = less viability, actives largely listed as cytotoxic | actives 1.6% (n = 360,000) | AID 686970;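 further: NT is the 2HG producing partner of a matched IDH1 knockdown line; 0% = DMSO-treated cells and -100% = media-only wells without cells; nearly all actives have a fitted effect of over 55% in size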
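Viability of the 2HG-overproducing fibrosarcoma line after 48 hours of compound exposure at 37 degrees C was determined by luminescence with CellTiter-Glo, and concentration-effect curves were then fitted and categorized.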
* hit, by the source's call; i = inactive; ? = inconclusive; · = not tested or not shown; ! = not active in a repeat; [ ] = dose if it differs, or a comment. The list is not random: actives were taken first. Their share in the collection is about 19%. The call rests on the fitted dose curve; in most records, active means well fitted curve in the direction sought with a large enough effect; inconclusive means small, poorly fitted or top-dose-only effect, or another doubt; inactive means no such curve, though single readings can be large; an effect the other way counts as inactive or inconclusive. Unless noted, on the % scale 0 is the no-effect control and ±100 the full control effect; potency means the concentration at half of the fitted maximal effect.

SMILES	HT1080 IDH1KD tx	KB-3-1 tox	KB-V1 cytotox	DT40 TDP1 CPT	DT40 TDP1 no CPT	HT1080-NT tox
C#CCOc1nc(OCC#C)nc(OCC#C)n1	-1%	i	i	-6%	-23%	2%
CC(=O)N1CCc2ccccc2C1CC(=O)O (configuration not stated)	18%	i	i	1%	-7%	10%
Nc1ncnc2c1ncn2C1OC(COP(=O)(O)O)C(O)C1O (configuration not stated)	?	i	i	?	?	7.3µM*
CCC(C)c1ccccc1OCCn1c(CCNC(=O)C2CCCCC2)nc2ccccc21 (configuration not stated)	·	?	i	?	?	·
Cc1cc(C(=O)NCc2ccccc2Br)no1	10%	i	i	?	-23%	11%
CC(Oc1ccc(Cl)cc1Cl)c1nc(-c2ccc(NC(=O)c3cccnc3)cc2)no1 (configuration not stated)	7.3µM*	i	i	5.8µM*	5.8µM*	?
COCCn1c(=O)c(-c2ccc(Cl)cc2)nc2cnc(N(C)C)nc21	·	·	·	-19%	-7%	·
C[C@@H](N)C(=O)N[C@H]1CCC2C3CC=C4C[C@@H](O)CC[C@]4(C)C3CC[C@@]21C (some centres not stated)	-6%	i	i	-24%	?	-5%
Cn1c(CCN2CCCCC2)nc2cc(NC(=O)COc3ccc([N+](=O)[O-])cc3)ccc21	?	i	i	-29%	18µM*	-29%
CCOC(=O)/C(N=Nc1sc(C(=O)OC)c(C)c1C(=O)OCC)=C(\O)CCl	4%	i	?	?	15µM*	9%
COc1ccc(NC(=O)c2ccc(CN3CCc4ccccc4C3)cc2)cc1OC	-17%	?	8.2µM*	?	-17%	-24%
COc1cccc(CNS(=O)(=O)c2ccc3[nH]c4c(c3c2)CCCCC4)c1	·	21µM*	21µM*	·	·	·
COc1ccccc1C(=O)N1CCCC1(C#N)c1ccccc1 (configuration not stated)	2%	i	i	-1%	-10%	-6%
C[C@@H]1CN([C@H](C)CO)C(=O)CCCn2nncc2CO[C@@H]1CN(C)S(=O)(=O)c1ccc(F)cc1	11%	i	i	12%	?	7%
Cc1ccc(C)c(NC(=O)Cc2coc3cc4c(cc23)CCC4)c1	-2%	i	i	-12%	-12%	-4%
CCn1c2ccccc2c2cc(N=C3SC(CC(=O)Nc4ccccc4OC)C(=O)N3CCOC)ccc21 (configuration not stated)	3%	i	i	?	?	1%
Cc1ccccc1C(=O)NNC(=O)c1cc(S(=O)(=O)N2CCOCC2)ccc1C	-10%	i	i	-8%	15%	-7%
Cc1cc(-c2nc3ncccc3o2)ccc1NC(=O)c1ccc([N+](=O)[O-])o1	9%	i	i	-4%	2%	5%
COc1ccc(Cl)cc1NC(=O)CCc1nc(-c2ccccc2F)no1	-11%	i	i	23µM*!	16µM*	9%
O=S(=O)(O)c1cc(O)c(N=Nc2ccc(O)cc2O)c2ccccc12	?	?	i	?	?	?
O=C(Nc1nnc(C23CC4CC(CC(C4)C2)C3)s1)c1ccc(N2C(=O)CCC2=O)cc1	-4%	i	i	?	26µM*	2%

Source: PubChem (National Center for Advancing Translational Sciences (NCATS))
